PPC-1+TRAIL kill: PPC-1 cancer cell killing with TRAIL present; PPC-1 cells + TRAIL, ATPLite viability luminescence; cell killing (% activity), % at 4 µM or 5 µM; 220,000 tested, 0.41% active; AID 1443;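 active means cell killing above 50% in the first pass at 4 µM, then a duplicate retest at 5 µM averaging 50% or more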;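 further: plate controls were cells with TRAIL plus DMSO for no effect and medium-only wells lacking cells for full effect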
STAT3 blocker: STAT3 signaling inhibition. inhibition, % at 5.5 µM. AID 862. 190,000 tested, 0.89% active. U3A cells, IL-6 STAT3-luciferase reporter, luminescence; host cell line lacks STAT1;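 active means inhibition above the mean inhibition across all screened compounds plus 3 SD, cut at about 44% in these data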;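 further: 0% = DMSO only wells and 100% = 100 µM nifuroxazide control wells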
C8 TRAIL sens: caspase-8 TRAIL sensitization | NB7+C8 cells + TRAIL, ATPlite viability luminescence | inhibition (viability loss, TRAIL sensitization), % at 10 µM | 360,000 tested, 1% active | AID 624354;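 active means compounds causing at least 50% loss of cell viability in the single-dose screen, relative to plate controls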
STAT1 inh: inhibitors of IFN-gamma induced STAT1 signaling; inhibition, % at 5.5 µM; 200,000 tested, 0.35% active; NIH 3T3 STAT1-luciferase reporter, luminescence;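 active means inhibition above a set limit, the mean inhibition across all tested compounds plus 3 SD, cut at about 34% in these data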;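 further: 0% = IFN-gamma with DMSO and 100% = IFN-gamma with 300 µM nifuroxazide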
HSP90 inh: HSP90 refolding inhibition in rabbit reticulocyte lysate | luciferase refolding luminescence, 3 h | inhibition, % at 5.6 µM | 290,000 tested, 0.91% active | AID 1789;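 active means inhibition above the screen-wide mean plus 3 SD, computed separately per campaign, cut at about 16% in these data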;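 further: 0% = DMSO wells and 100% = 60 µM geldanamycin wells; inhibitors lower the luminescence because luciferase stays unfolded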
HSF1 inh: HSF1 inhibition | AID 2098 | NIH3T3-HGL HSE-luciferase, MG132-induced, luminescence 8 h; stronger effect = lower value | 300,000 tested, 0.77% active | activity change, negative = inhibition, % at 7.5 µM (by protocol);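 active means more than half of replicate wells show activity change below -50%, luminescence cut by over half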;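 further: luciferase reports HSF-1 transcriptional activity via heat shock element; 0% = median of DMSO wells and -100% = zero luminescence signal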
* hit, by the source's call; x = no result given. Shown are actives, neighbours in structure and some others; about 2.4% of the full set was active somewhere.

SMILES | PPC-1+TRAIL kill | STAT3 blocker | C8 TRAIL sens | STAT1 inh | HSP90 inh | HSF1 inh
COc1cc(S(=O)(=O)Nc2ccccc2)ccc1N=Cc1c(C)[nH]n(-c2ccc(C)cc2)c1=O | 38 | -7 | x | 0 | -2 | -1
C[C@H]1COc2cc(N3CCC[C@@H]3CO)ccc2S(=O)(=O)N1 | x | x | -5 | x | x | x
CC(=O)Nc1ccc(S(=O)(=O)Nc2ccc(Cc3ccncc3)cc2)cc1 | x | x | 9 | x | 0 | -11
CS(=O)(=O)c1ccc2nc(NC(=O)c3cc([N+](=O)[O-])cc([N+](=O)[O-])c3)sc2c1 | x | x | -3 | x | 3 | 4
O=C(C1=C[C@H](c2ccc(C(F)(F)F)cc2)C[C@H](OCCCCO)O1)N1CCN(Cc2ccc3c(c2)OCO3)CC1 | 22 | x | 3 | 10 | 4 | -70*
COc1cc(CCNC2=CC(=O)c3ncccc3C2=O)ccc1O | x | x | 58* | x | x | x
COc1cc2c3nnc(-c4ccc(F)cc4)c-3cn(Cc3cccc(C)c3)c2cc1OC | 16 | 4 | 59* | -6 | 1 | 5
Cc1ccc(NC(=O)Cc2c(C(=O)O)n(C)c3ccccc23)cc1F | 20 | 12 | -6 | 9 | 3 | -5
CCC(C)(C(=O)NC1CCCC1)N(Cc1cccs1)C(=O)c1ccc2c(c1)OCO2 (centres undefined) | 23 | -6 | -8 | 7 | 0 | 1
CCCCn1nnnc1C1(C)CCC(=O)N1Cc1cccnc1 (centres undefined) | x | x | -9 | x | x | x
C/C(=N\NC(=O)c1nnn(-c2nonc2N)c1C(C)C)c1ccncc1 | x | x | 20 | x | 0 | -51*
COC(=O)C1=C(C)N(Cc2ccccc2)C(=NCc2cccc(Cl)c2)N[C@H]1c1cccc(F)c1 | x | x | 81* | x | x | x
CN(CCc1ccccc1)C(=O)CC1C(=O)NCCN1Cc1ccccn1 (centres undefined) | x | x | -5 | x | x | x
COc1ccc(-c2ccc3c(c2)C2CC3CCN2)cc1 (centres undefined) | x | x | -9 | x | x | x
COc1ccc(C(=O)NC(=S)Nc2nc(C)c(C(=O)N(C)C)s2)cc1 | 1 | 1 | 14 | -9 | 0 | 3
O=C(NCCN1CCN(Cc2ccccc2)CC1)c1ccc(CS(=O)(=O)c2c(Cl)cccc2Cl)o1 | x | x | 3 | x | x | x
Brc1ccc(/C=N/Nc2ccc3ccccc3n2)cc1 | 23 | 2 | 7 | -28 | 5 | 13
N#CC(c1ccc(Cl)cc1)c1ccc2c(C(F)(F)F)cc(C(F)(F)F)nc2n1 (centres undefined) | -1 | 87* | 20 | 75* | 3 | -1
CC1(C(=O)NCc2ccccc2)Cc2c(-c3ccc4c(c3)OCO4)ccnc2O1 (centres undefined) | x | x | 14 | x | x | x
COc1cc(C(=O)Nc2nc3ccccc3[nH]2)ccc1OC(F)F | -8 | x | 48* | x | -1 | 23
COc1cc2ccccc2cc1C(=O)OCC(=O)N1CCOCC1 | -14 | 14 | 0 | -3 | 3 | 6
CCCCNc1nc2c(c(=O)[nH]c(=O)n2C)n1CCCc1ccccc1 | x | x | -1 | x | x | x
O=C(Nc1ccc(-c2nc3ccccc3[nH]2)cc1)C1CCCN(Cc2ccn[nH]2)C1 (centres undefined) | x | x | 7 | x | x | x
CSC[C@H]1CN(Cc2ccccc2)C(=O)[C@@H]1CC(=O)Nc1ccc(Br)cc1 | x | x | -3 | x | x | x
Oc1ccc(/C=N/Nc2nc(-c3cccnc3)nc3ccccc23)c(O)c1 | 16 | x | 55* | x | 5 | 3
SMILES | PPC-1+TRAIL kill | STAT3 blocker | C8 TRAIL sens | STAT1 inh | HSP90 inh | HSF1 inh
COc1cc(CNC(=O)c2cc(-c3ccc(F)cc3C)n[nH]2)cc(OC)c1 | x | x | -10 | x | x | x
O=C(N/N=C/c1cc([N+](=O)[O-])ccc1O)c1ccc(COc2ccc3c(c2)CCC3)o1 | x | x | 52* | x | 0 | -8
c1ccc(-c2nn3c(Cn4nnc5ccccc54)nnc3s2)nc1 | 11 | 5 | 17 | 8 | 6 | 5
OC(c1cc(-c2cccc(Cl)c2)nc2ccccc12)C1CCCCN1 (centres undefined) | x | x | 67* | x | x | x
C=Cc1ccc(Cn2c(C)c(C(=O)NCc3cccc(C(F)(F)F)c3)sc2=O)cc1 | x | x | 51* | x | x | x
Cc1ccc(Nc2nc(CSc3nnc(-c4ccccc4)n3C)cs2)cc1 | 45 | -5 | 50* | -3 | 0 | 15
CC1CC(C)CN(c2ncnc3c2cnn3C)C1 (centres undefined) | 14 | 4 | -5 | -1 | 0 | -6
COc1cccc(NC(=O)Nc2nc(-c3ccc(OC)c(OC)c3)cs2)c1 | x | x | 97* | x | 2 | -3
